In ChEMBL document CHEMBL1157539, “Thousands of chemical starting points for antimalarial lead identification” (Nature, 2010):
Whole data set: some 13,000 compounds, median “IFI” near 4, cut for the highest 2% near 17. For the sample, the highest values were picked, then their nearest neighbours and some compounds at random.

assay: GSK_TCMDC: Inhibition Frequency Index (IFI). The number of non-kinase HTS assays where a compound showed > 50 % inhibition, expressed as a percentage of the number of such assays in which the compound was tested; type: functional

Row | SMILES | IFI [%]
1 | CC(=O)c1ccc2nc[nH]c(=O)c2c1 | 26.1
2 | CN(C)Cc1cccc(-c2ccc3ccnc(N)c3c2)c1 | 4.42
3 | CNC(=O)C1Cc2c([nH]c3cc(Br)ccc23)C2(CCN(CCc3ccccc3)CC2)N1 (stereo unspecified) | 7.86
4 | CC(C)(C)CCN1CCC(CNC(=O)c2cc(-c3cccc(C(F)(F)F)c3)cs2)C1 (stereo unspecified) | 10
5 | NCC1CCCN1Cc1cccc(-c2cccc(-c3nc4cc(F)ccc4[nH]3)c2)c1 (stereo unspecified) | 5
6 | Cc1ccc(CNC(=O)[C@H](CC(C)C)Nc2cc(C)nc(NCC3CCCCC3)n2)cc1 | 19.1
7 | FC(F)(F)c1cccc(Nc2nc3nonc3nc2NC2C3CC4CC(C3)CC2C4)c1 (stereo unspecified) | 20.6
8 | CCN(CC)CCOc1ccc(NC(=O)c2oc3ccccc3c2C=Cc2ccccc2)cc1 | 18.5
9 | CC(C)(C)c1ccc(-c2cc(C(=O)N[C@@H](CO)C(=O)O)on2)cc1.CC(C)(C)c1ccc(-c2nocc2C(=O)N[C@@H](CO)C(=O)O)cc1 | 0
10 | COc1cccc(C(=O)Nc2ccc(Nc3nc(C)cc(N(C)C)n3)cc2)c1OC | 7.14
11 | COc1cc(F)c2nccc([C@@H](O)CN3CCC(NCc4cc5c(cc4F)OCCO5)CC3)c2c1 | 1.59
12 | CC(=O)Nc1ncc(C(=O)Nc2cccc(-c3cccc(-c4nc5cc(C(F)(F)F)ccc5[nH]4)c3)c2)s1 | 5.41
13 | FC(F)(F)COc1c(CNCCCCCCNCc2ccc3ccccc3c2OCC(F)(F)F)ccc2ccccc12 | 14.9
14 | CC1(C)NC(=N)NC(=N)N1OCC=Cc1ccccc1 | 3.57
15 | O=C(NC1CCN(Cc2ccc3c(c2)OCCO3)CC1)c1ccc(-c2cccc(C(F)(F)F)c2)s1 | 22
16 | N=C(/N=C(/NCCCCCCN/C(=N\C(=N)Nc1ccc(Cl)cc1)N1CCCCC1)N1CCCCC1)Nc1ccc(Cl)cc1 | 10.9
17 | COc1cccc(NC(=O)Nc2ccc(C)c(-c3ccc(C(=O)Nc4ccncc4)cc3)c2)c1 | 26.8
18 | Cc1ccc(CNC(=O)[C@H](Cc2ccccc2)Nc2cc(C)nc(NCC3CCCCC3)n2)cc1 | 24.3
19 | CN(c1ccc(NC(=O)Nc2cccc(Cl)c2)cc1)c1ccnc(N)n1 | 6.9
20 | Cc1nc(-c2cccc(Nc3nccc(NCC(O)c4ccccc4C)n3)c2)cs1 (stereo unspecified) | 13.6
21 | CC(Sc1nnc(-c2cccs2)[nH]1)C(=O)c1c[nH]c2ccccc12 (stereo unspecified) | 1.92
22 | COc1c(OC)c(OC)c2ccccc2c1CNCCCCCCNCc1c(OC)c(OC)c(OC)c2ccccc12 | 14.8

Row | SMILES | IFI [%]
23 | CC1(C)NC(N)=NC(=N)N1OCCSCc1cc(Cl)sc1Cl | 4.93
24 | CCOC(=O)c1c(CNc2ccncc2)n(C)c2cc(Br)c(OC(C)=O)cc12 | 0.74
25 | Oc1ccc(CCNc2nc(NCCCOc3ccccc3-c3cccnc3)nc(N3CCNCC3)n2)cc1 | 6.9
26 | Fc1ccc2[nH]c(-c3cccc(-c4ccc(CNCC5CCCO5)cc4)c3)nc2c1 (stereo unspecified) | 5.88
27 | FC(F)(F)COc1ccc2ccccc2c1CNCCCCCCNCc1c(OCC(F)(F)F)ccc2ccccc12 | 14.9
28 | O=C(Nc1ccc(-c2cccc(-c3nc4cc(C(F)(F)F)ccc4[nH]3)c2)cc1)c1ccoc1 | 7.08
29 | Cc1cccc(NC(=O)Nc2cccc(-c3ccc(-c4nc5cc(C(F)(F)F)ccc5[nH]4)cc3)c2)c1 | 6.45
30 | O=C(/C=C/c1ccc(C(F)(F)F)cc1)NCCCCCN1CCN(C(=O)Nc2ccc(Cl)c(Cl)c2)CC1 | 13.7
31 | CN1CCCC(CN2CCN(Cc3cccc(-c4ccc(-c5nc6ccccc6[nH]5)s4)c3)CC2)C1 (stereo unspecified) | 5.63
32 | Cc1cc(=NN=Cc2ccc(Cl)cc2)c2ccccc2[nH]1 | 0.7
33 | Cc1cc(N(C)C)nc(Nc2ccc(NS(=O)(=O)c3ccccc3)cc2)n1 | 9.62
34 | CN1CCN(c2nc(NCCc3ccc(O)cc3)nc(NCc3ccccc3-c3ccc(C(F)(F)F)cc3)n2)CC1 | 11.8
35 | N#Cc1ccc(NC(=O)Nc2ccc(OC(F)(F)F)cc2)cc1 | 20.5
36 | CC(C)COc1ccc2ccccc2c1CNCCCCCCNCc1c(OCC(C)C)ccc2ccccc12 | 22.9
37 | Fc1ccc2[nH]c3c(NCCN4CCCCC4)ncnc3c2c1 | 1.4
38 | Cc1cc(N[C@@H](Cc2ccccc2)C(=O)NCc2cccc(F)c2)nc(NCCCOC(C)C)n1 | 18.2
39 | COc1ccc(CNc2ncnc3c2[nH]c2ccc(F)cc23)cc1 | 17.2
40 | COc1ccccc1-c1cccc(-c2cccc(NC(=O)c3ccc([N+](=O)[O-])o3)c2)n1 | 11.9
41 | Oc1ccc(CCNc2nc(NCCCOc3cccc(-c4ccccc4)c3)nc(N3CCNCC3)n2)cc1 | 18.8
42 | C[C@@]12C[C@@H](Nc3nc(NCCc4ccc(O)cc4)nc(N4CCNCC4)n3)C[C@@H](C1)c1cccc(Cl)c1O2 | 20.9
43 | N=C(N)c1ccc2[nH]c(SCc3ccccc3)nc2c1 | 0.94
44 | COc1cccc2c(NN=Cc3cccc(Cl)c3)ccnc12 | 3.62

Row | SMILES | IFI [%]
45 | Cc1cccc(-c2cccc(CNc3nc(NCCc4ccc(O)cc4)nc(N4CCNCC4)n3)c2)c1 | 12.7
46 | CCCCCCCN1CC[C@@H](CCCc2ccnc3ccc(OCCCCNC(N)=O)cc23)[C@@H](CC)C1 | 8.76
47 | COc1ccc(CNC2Cc3ccccc3C2)cc1-c1ccc(S(=O)(=O)NCc2ccccc2)s1 | 12.3
48 | CCCCC(CC)CN1C(=O)C(c2ccccc2)(c2ccccc2)N=C1N (stereo unspecified) | 16.3
49 | COc1ccc(CCNCCCCCNCCCc2ccc(Cl)cc2)cc1OC | 2.8
50 | N=C(NCCCCC1CCCCC1)c1cccc(C(=N)NCCCCC2CCCCC2)n1 | 19.9
51 | C[C@H](Cc1ccc(OCCCCCOc2ccc(C[C@@H](C)NC[C@H](O)c3cccc(Cl)c3)cc2)cc1)NC[C@H](O)c1cccc(Cl)c1 | 20.9
52 | Clc1ccc(OCCC2CCN(CCCCCCN3CCCCC3)CC2)cc1Cl | 9.87
53 | COc1ccccc1NC(=O)c1cc(C(=O)c2cc(Cl)ccc2O)cn(-c2ccccc2OC)c1=O | 0.97
54 | CC(C)C[C@H](Nc1ccnc(NCC2CCCCC2)n1)C(=O)NCCc1ccccc1 | 8.89
55 | CN(CCCCN)Cc1ccc(-c2ccc(Cl)cc2)cc1 | 4.44
56 | Cc1cc(N[C@@H](Cc2ccccc2)C(=O)NCc2cccc(F)c2)nc(NCCc2ccccc2)n1 | 9.3
57 | Oc1ccc(CCNc2nc(NCCCOc3ccccc3-c3ccncc3)nc(N3CCNCC3)n2)cc1 | 1.72
58 | COc1cc2cc(C(=O)Nc3ccccc3)c(N)nc2cc1OC | 1.28
59 | Oc1ccc(CCNc2nc(NCc3ccc4cc(Cl)ccc4c3)nc(N3CCNCC3)n2)cc1 | 17.2
60 | CC1(C)C(=O)Nc2ccc3c(c21)CC1SC(=O)NN=C31 (stereo unspecified) | 2.22
61 | NC1=NC2(CCCCC2)N(OCCCCCCCCNc2nc(N)nc(N)n2)C(N)=N1 | 1.44
62 | Cn1cc(-c2ccnc3[nH]c(-c4cccc(CNC5CCC(O)CC5)c4)cc23)cn1 (stereo unspecified) | 8.11
63 | Nc1cc(/C=C/c2ccc([N+](=O)[O-])o2)nc2ccccc12 | 16.7
64 | COc1ccc2ccccc2c1CNCCCCCCNCc1c(OC)ccc2ccccc12 | 9.93
65 | Cc1cccc(CNc2nc(C)cc(N[C@@H](CC(C)C)C(=O)NCc3cccc(F)c3)n2)c1 | 9.52
66 | O=C(NCCc1ccccc1)N(Cc1ccc(-c2cccc(CN3CCNCC3)c2)cc1)C1CCN(Cc2ccccc2)CC1 | 6.67

Row | SMILES | IFI [%]
67 | Oc1ccc(CCCNc2nc(NCc3ccccc3-c3ccccc3)nc(NC3CCNCC3)n2)cc1 | 15.2
68 | FC(F)(F)c1cccc(CCNc2nccc(NCc3ccc(Cl)cc3Cl)n2)c1 | 25
69 | Cc1nc(-c2cccc(Nc3nccc(NCC(O)c4ccccc4C(F)(F)F)n3)c2)cs1 (stereo unspecified) | 22.8
70 | CC(C)N1CCN(C(CN2CCN(CCCOc3cccc(-c4ccccc4)c3)CC2)c2ccc(F)cc2)CC1 (stereo unspecified) | 16
71 | Cc1cc(N[C@@H](Cc2ccccc2)C(=O)NCCc2ccccc2)nc(NCC2CCCCC2)n1 | 11.4
72 | CN1CCc2cc(NS(=O)(=O)c3ccc(-c4ccc(Cl)cc4)cc3)c(OCCCN3CCCCC3)cc2CC1 | 18.6
73 | CN(C)CCCNc1ncnc2c1[nH]c1ccc(F)cc12 | 2.14
74 | c1ccc2c(NCCCCCCCCNc3ccnc4ccccc34)ccnc2c1 | 8.27
75 | O=[N+]([O-])c1ccc2nccnc2c1 | 1.44
76 | O=C(Nc1ccc(CN2CCOCC2)cc1)c1ccc(-c2ccc(Cl)cc2)o1 | 2.78
77 | COC(=O)c1cccc(CNCc2ccc(-c3ccc(-c4nc5cc(C(F)(F)F)ccc5[nH]4)s3)cc2)c1 | 11.5
78 | O=S(=O)(NCCN1CCCC1)c1cccc(-c2ccc(CNCc3ccccc3)cc2)c1 | 5.88
79 | CCC1(c2ccccc2)N=C(N)N(CCCc2ccccc2)C1=O (stereo unspecified) | 7.14
80 | Cc1cc(N[C@@H](CC(C)C)C(=O)NCc2cccc(F)c2)nc(NCC2CCCCC2)n1 | 18.6
81 | CC(C)(CNCc1cccc(Oc2cccc(C(F)(F)F)c2)c1)c1nc(-c2ccnc(N)n2)c(-c2ccc(Cl)c(O)c2)[nH]1 | 4.35
82 | N#Cc1cc(C(=O)c2cc(Cl)ccc2O)cn(-c2cccc(C(F)(F)F)c2)c1=O | 7.44
83 | CN(C)CCC(O)C=C(c1ccc(Cl)cc1)c1ccc(Cl)cc1 (stereo unspecified) | 4.69
84 | O=C(NCCCCN1CCC(c2ccc(-c3ccco3)cc2)CC1)c1ccc(NC(=O)c2ccc(Cl)cc2)cc1 | 5.98
85 | COc1ccccc1C1CCN(C2CCC(NC(=O)c3cc(-c4ccc(Cl)cc4)cs3)CC2)CC1 (stereo unspecified) | 16.4
86 | O=C(c1cc(C(=O)NC2CCCCC2)c(=O)n(C2CCCCC2)c1)c1cc(F)ccc1O | 19.4
